The results in this text go back to PubChem BioAssay AID463173 (ICCB-Longwood Screening Facility, Harvard Medical School, 2010).

SMILES strings stand for the structures. The whole screen tested about 52,000 compounds, of which about 4,300 (8.3%) were called active. Cut-off read from the data, not from the text of the source: active = survival mostly below about 52% (no sharp cut-off); inactive = mostly above about 56%. This excerpt belongs to a sample that is enriched for actives.

This experiment has as its system DeltatarO mutant. Kind of experiment: growth inhibition of S. aureus wild type versus tarO mutant, primary screen, teichoic acid synthesis inhibitors, RN4220, OD600 (AID 463173). The note with it: OD600, 18 h, stronger effect = lower value, screened at 18.75 µg/mL (by protocol).
With `C#CCOc1c(Br)cc(C2C(C(=O)OC)=C(C)NC3=C2C(=O)c2ccccc23)cc1OCC` (stereo unspecified), the survival is 62% (inactive). In the case of `COc1ccc(OC)c(CCNC(=O)c2csc3c2CCCCC3)c1`, the survival is 44% (active).

For `Cc1ccc(NC(=O)c2oc3ccc(S(=O)(=O)N4CCCCCC4)cc3c2C)cc1Cl`, the survival is 86% (inactive). Take `CCOC(=O)Cc1ccc(NC(=O)N2CCC(CN3CCC(C)CC3)CC2)cc1`: the survival was 81% (inactive).

On to `CCc1ccc(-n2c(=O)c3c4c(sc3n(CC(=O)c3ccc(Cl)cc3)c2=O)CCC4)cc1`, for which the survival was 142% (inactive). On to `COc1ccc(C(C(=O)NCc2ccccc2)N(C(=O)Cn2nnc3ccccc32)c2ccc(OC)cc2)cc1` (stereo unspecified), for which the survival is 60% (inactive). Regarding `CCOc1ccc(NC(=O)c2cnn3c2NC(C)=C(C(=O)Nc2ccc(Cl)cc2)C3c2ccc(OC)c(OC)c2)cc1` (stereo unspecified), the survival is 59% (inactive). With `COc1ccccc1CNC(=O)C1CCCN(c2nc3ccccc3n3cccc23)C1` (stereo unspecified), the survival is 53% (inactive).

Consider `CCc1cc(C=Nc2ccccc2)c(O)s1`, for which the survival is 98% (inactive).

With `Cc1cc(N(CCO)Cc2ccccc2)n2nc(-c3ccc(C(C)(C)C)cc3)nc2n1`, the survival is 48% (inactive). Regarding `Cc1ccccc1C(=O)N1CCCCC1CCN1CCCCC1` (stereo unspecified), the survival was 80% (inactive).

Turning to `Cc1ccc(CCNC(=O)Cn2nc(C)c3c(C)n(-c4ccc(C)cc4)nc3c2=O)cc1`, the survival was 79% (inactive). With `CCOc1cccc(C(=O)N2CCC(c3nc4ccccc4s3)CC2)c1`, the survival is 75% (inactive). For `O=C(Nc1ccc(-c2cc(C(F)(F)F)nn2-c2ccccc2)cc1)c1cccc(F)c1`, the survival is 26% (active). Consider `O=S1(=O)CCC(NNC(=S)Nc2ccccc2)C1` (stereo unspecified), for which the survival was 100% (inactive). Regarding `O=C(c1ccc(CSc2nc3ccncc3n2Cc2ccccc2)cc1)N1CCCCCC1`, the survival was 70% (inactive). Take `COc1ccccc1N1CCN(C(c2ccccc2)c2nnc(-c3ccccc3Cl)o2)CC1` (stereo unspecified): the survival is 32% (active). With `COc1ccc(Nc2nc3ccccc3c3nnc(C)n23)cc1Cl`, the survival is 48% (inactive). With `c1ccc2c(c1)ncn2CCn1cnc2ccccc21`, the survival is 100% (inactive).

Regarding `COCCn1c(C)cc(O)c(C(c2ccccc2F)N2CCN(c3ccccc3)CC2)c1=O` (stereo unspecified), the survival was 79% (inactive).

As for `CCS(=O)(=O)c1nc(S(=O)(=O)c2ccc(C)cc2)c(NC)s1`, the survival was 102% (inactive). `COc1cccc(CN(Cc2ccco2)c2cnc(S(C)(=O)=O)nc2C(=O)Nc2cccc(Cl)c2C)c1`: the survival is 47% (active). Regarding `CCCOc1ccc(CNC(=O)c2cc3ccccn3n2)cc1`, the survival was 116% (inactive). On to `COc1ccc(S(=O)(=O)c2cn(C)c3cc(N4CCOCC4)c(F)cc3c2=O)cc1`, for which the survival is 96% (inactive). Take `CCOc1ccc(NC(=O)CCNS(=O)(=O)c2cccc3nonc23)cc1`: the survival is 70% (inactive). For the compound `COc1cccc(CCNC(=O)c2c(O)nc3cc(C)ccn3c2=O)c1`, the survival was 82% (inactive).

As for `COc1ccccc1-c1cc(C(F)(F)F)nc(S(=O)(=O)CCCC(=O)Nc2cc(C)ccc2O)n1`, the survival is 47% (active).

Take `CCOc1ccccc1CNC(=O)c1cnn(-c2ccc(C)cc2)c1-n1cccc1`: the survival is 37% (active). As for `Cc1nc2nc(SCC(=O)NCCc3ccccc3)nn2c(C)c1Cc1c(F)cccc1Cl`, the survival was 37% (active). On to `CCCNC(=O)c1ccc(Cn2c(=O)c3cccn3c3cccnc32)cc1`, for which the survival is 52% (inactive). In the case of `COc1ccccc1N(CC(=O)NCCSc1ccccc1)S(=O)(=O)c1ccc(C)cc1`, the survival was 62% (inactive).

Regarding `CCCCC(=O)Nc1nnc(S(=O)(=O)N(C)Cc2ccccc2)s1`, the survival was 91% (inactive). The same measure for `CC(C)(C)n1cnc2cc(N=Cc3ccccc3O)ccc21`: 81% (inactive); for `CC(=O)Nc1ccc(OCc2cc(=O)n3ccccc3n2)cc1`: 76% (inactive); for `Cc1ccc(Cl)cc1N1CCN(C(=O)c2ccc3c(Cl)c4c(nc3c2)CCCC4)CC1`: 31% (active).

As to `CC1=C(C(=O)OC2CCCCCC2)C(c2c(Cl)cccc2Cl)CC(=O)N1` (stereo unspecified), the survival was 32% (active).

As for `CC(=O)c1cc2c(cc1N/C(=N/S(=O)(=O)c1ccc(Br)cc1)c1ccccc1)OCO2`, the survival is 69% (inactive). With `Cc1cccc(NC(=O)CSc2ncc3c(n2)-c2ccccc2N(Cc2ccc(F)cc2)S3(=O)=O)c1C`, the survival is 68% (inactive). Turning to `CCOC(=O)c1c(NC(=O)CSc2cn(CCNC(=O)c3ccc(OCC)cc3)c3ccccc23)sc2c1CCCC2`, the survival was 93% (inactive).

For `Cc1ccc(Cl)cc1NC(=O)c1cc(S(=O)(=O)N2CCCCCC2)cn1C`, the survival was 71% (inactive). On to `NC(=O)c1cc(S(=O)(=O)NCC2CCC(C(=O)Nc3ccc(Cl)cc3)CC2)cs1` (stereo unspecified), for which the survival is 66% (inactive). On to `O=C1C(=O)N(C2CCN(C(=O)c3ccc(Cl)cc3)CC2)CCN1Cc1ccc(F)cc1`, for which the survival is 78% (inactive). Take `CCOC(=O)c1[nH]c(C)c(C(=O)NCc2ccc(F)cc2)c1C`: the survival was 79% (inactive).

`CCOc1ccc(CN2C(=O)c3ccccc3C2C(=O)NCCc2ccc(OC)c(OC)c2)cc1` (stereo unspecified): the survival is 88% (inactive).

`CCOc1ccc(CNC(=O)Cn2c(=O)c3cccn3c3ccccc32)cc1`: the survival is 60% (inactive). With `COc1ccccc1CNC(=O)c1cc2c(s1)-c1ccc(Cl)cc1SC2` the figure was 79% (inactive); with `Cc1ccc(C(=O)CSc2nc3cc(C(=O)NC4CCCC4)ccc3c(=O)n2CC2CCCO2)cc1` (stereo unspecified), 101% (inactive).

In the case of `COc1ccc(C2CC(=O)c3cnc4c(-c5ccccc5)c(C)nn4c3C2)c(OC)c1` (stereo unspecified), the survival was 82% (inactive). The same measure for `O=C1SC(Nc2ccc(Cl)cc2)C(=O)N1Cc1ccccc1` (stereo unspecified): 107% (inactive); for `CCc1ccc(C2CC(=O)c3c([nH]c(C(=O)OCC4CCCCC4)c3C)C2)cc1` (stereo unspecified): 89% (inactive). As to `COc1ccc(OC)c(S(=O)(=O)Nc2cccc(-c3ccc(N4CCCCC4)nn3)c2)c1`, the survival is 83% (inactive). For `Cc1cc(C)n(-c2nc3ccccc3nc2Nc2cccc(C)c2C)n1`, the survival is 21% (active).

For `CC(C)NC(=O)C1CCN(C(=O)N2CC(C)Oc3ccccc32)CC1` (stereo unspecified), the survival is 72% (inactive). For `Cc1ccc2oc(-c3cc(NC(=O)/C=C/c4ccco4)ccc3Cl)nc2c1`, the survival is 40% (active). As for `COc1ccc(Cn2c(CNS(=O)(=O)c3ccc(C)c(C)c3)nc3cccnc32)cc1`, the survival is 17% (active). On to `O=C(Nc1cc(C(F)(F)F)ccc1Cl)c1noc2c1CCCCC2`, for which the survival was 82% (inactive). As for `CCCOc1ccc(Oc2nc(NCC(C)C)nc(N3CCOCC3)n2)nn1`, the survival is 74% (inactive). For the compound `CCN(CC)CCNC(=O)C(=O)NCC(c1cccnc1)N1CCN(c2ccc(F)cc2)CC1` (stereo unspecified), the survival was 79% (inactive). The same measure for `COc1ccc(NC(=O)NC2COc3ccccc3C2)c(OC)c1` (stereo unspecified): 98% (inactive); for `CC1CCN(C(=O)CSc2n[nH]c(-c3ccc(F)cc3)n2)CC1`: 92% (inactive).

In the case of `COc1ccc(NC(=O)Cn2cnc3c(oc4ccccc43)c2=O)cc1OC`, the survival is 79% (inactive). Consider `COc1ccc(N2CCN(CCN3CCCCC3)CC2)cc1`, for which the survival was 83% (inactive). `Cc1ccc(CCNc2nc3c(S(=O)(=O)c4ccccc4)nnn3c3ccsc23)cc1`: the survival was 62% (active).

Regarding `COc1ccc(OC)c(NC(=O)CSc2cn(CC(=O)N3CCOCC3)c3ccccc23)c1`, the survival was 91% (inactive). For `Cc1ccc(C(C)C)c(OCC(=O)Nc2ccc(C(=O)OC3CCCCC3)cc2)c1`, the survival is 33% (active). As for `Cc1cc(C)cc(OCc2ccc(C(=O)Nc3ccccc3F)o2)c1`, the survival was 45% (inactive). In the case of `Cc1cc(Oc2c(C(F)(F)F)oc3c(CN4CCC(C)CC4)c(O)ccc3c2=O)cc(C)c1Cl`, the survival was 70% (inactive). Turning to `Cc1cc2c(cc1S(=O)(=O)NCc1ccc(N(C)C)cc1)OCC(=O)N2`, the survival was 80% (inactive).

With `CC1=C(C(=O)Nc2cccnc2)C(c2ccccc2)n2nc(SCc3ccccc3)nc2N1` (stereo unspecified), the survival is 74% (inactive).

In the case of `COc1cc(NC(=O)c2cc(-c3ccc(Cl)c(Cl)c3)on2)cc(OC)c1OC`, the survival is 111% (inactive). As to `CC(=O)c1cccc(NC(=O)CCCSc2nc(-c3ccco3)cc(C(F)(F)F)n2)c1`, the survival is 31% (active).

As to `COc1ccc(-c2noc(CSc3nnc(-c4ccncc4)n3-c3ccc(C)cc3)n2)cc1OC`, the survival was 67% (inactive). On to `Cc1cc(C)c(NC(=O)CN(C)S(=O)(=O)c2ccc3c(c2)c(=O)n(C)c(=O)n3C)c(C)c1`, for which the survival was 81% (inactive).

`COc1ccc(CCNC(=O)CSC2=Nc3ccccc3C3=NC(CCC(=O)NCc4ccccc4)C(=O)N23)cc1OC` (stereo unspecified): the survival is 107% (inactive). The same measure for `CCc1ccc(N2C(=O)CSC23C(=O)N(Cc2cccc(F)c2)c2ccccc23)cc1` (stereo unspecified): 124% (inactive).

For the compound `Cc1cc(C)c2oc(-c3ccc(NC(=O)COc4ccccc4C)cc3)nc2c1`, the survival was 67% (inactive). In the case of `CCOC(=O)c1c(S(=O)(=O)N2CCCC(C(=O)NCc3ccccc3Cl)C2)c(C)n(C)c1C` (stereo unspecified), the survival was 122% (inactive). Take `Cc1ccc(C(=O)Nc2cccc3cccnc23)cc1Cl`: the survival was 72% (inactive). The same measure for `Cc1cc(Nc2cccc(C(F)(F)F)c2)ncn1`: 54% (inactive); for `COc1ccc(S(=O)(=O)n2nc(C)c(S(=O)(=O)N3CCC(C)CC3)c2C)cc1OC`: 70% (inactive). For the compound `CC1CCN(S(=O)(=O)c2ccc3c(c2)N(CC(=O)NCC(C)c2ccccc2)C(=O)CO3)CC1` (stereo unspecified), the survival is 64% (inactive). With `COc1cc(C2c3c(-c4c(C)cc(C)cc4O)n[nH]c3C(=O)N2Cc2ccco2)cc(OC)c1OC` (stereo unspecified) the figure was 67% (inactive); with `Cc1ccc(C)c(-c2ccc(=O)n(Cc3c(F)cccc3Cl)n2)c1`, 81% (inactive). Regarding `O=S(=O)(c1ccc(-c2csc(=Nc3ccc(F)cc3)n2CCCCCCO)cc1)N1CCCC1`, the survival is 56% (inactive). The same measure for `O=S(=O)(c1ccccc1)N1CCC(n2cnc3ccccc32)CC1`: 78% (inactive); for `Cc1ccc(CSC2=Nc3ccccc3C3=NC(CCC(=O)NCc4cccs4)C(=O)N23)cc1` (stereo unspecified): 94% (inactive); for `Cc1oc2ccc(O)c(CN(C)Cc3ccccc3)c2c1C(=O)Nc1cccc(C(F)(F)F)c1`: 6% (active). As for `COc1ccc(CCNC(=O)CSc2cn(CCNC(=O)c3c(F)cccc3F)c3ccccc23)cc1OC`, the survival was 79% (inactive). With `Cc1c(C(=O)N(Cc2cccc(F)c2)C2CCS(=O)(=O)C2)oc2cc(Br)ccc12` (stereo unspecified) the figure was 63% (inactive); with `CCC(=O)Nc1nnc(C(C)(C)C)s1`, 51% (active); with `COc1cc(CN(C(=O)c2cccc(Cl)c2)c2ccccn2)cc(OC)c1OC`, 82% (inactive). For the compound `CC(C)c1ccc(NC(=O)C(Cc2ccccc2)n2cccc2)cc1` (stereo unspecified), the survival is 23% (active).

On to `COc1ccc(CNS(=O)(=O)c2cnc(N)nc2)cc1`, for which the survival is -2% (active). As to `COc1ccccc1OCC(=O)Nc1ccc(S(=O)(=O)N2CCN(C)CC2)cc1`, the survival was 78% (inactive).

In the case of `COc1ccc(CNC(=O)c2ccc3nc(CCc4ccccc4)oc3c2)c(OC)c1`, the survival was 135% (inactive).

Take `CCCCC1CCC(C(=O)N2CC(=O)Nc3ccc(Cl)cc3C2c2ccc(F)cc2)CC1` (stereo unspecified): the survival is 40% (active).
